PubChem BioAssay AID1159580 (chemical genetic matrix, 2015)
Out of some 5,500 compounds screened, about 2,000 (36%) were called active. Not shown: some 18% with an inconclusive outcome. Cut-off read from the data, not from the text of the source: active = normalized growth mostly below about 0.91 (no sharp cut-off); inconclusive = no clear call, values can overlap the other calls; inactive = mostly above about 0.92. The list shows a part of the results.

Assay: chemical genetic growth profiling, strain panel (AID 1159580);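 note: tested at 20 µM; growth read once vehicle control cultures reached saturation at 30 °C; 1 = growth at the plate median or of vehicle wells; lower values mean less growth of the strain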
Details: S. cerevisiae deletion strains, growth OD

Measured: normalized growth

CNc1ncnc2c1ncn2[C@H]1C[C@H](OP(=O)(O)O)[C@@H](COP(=O)(O)O)O1
inactive: locus YAL040C, strain CLN3, stronger effect = lower value 0.995 | locus YCL061C, strain MRC1 (second series), stronger effect = lower value 1.01 | locus YDR363W, strain ESC2, stronger effect = lower value 1 | locus YER002W, strain NOP16, stronger effect = lower value 0.983 | locus YGR229C, strain SMI1, stronger effect = lower value 1.02 | locus YJR075W, strain HOC1, stronger effect = lower value 1.01 | locus YNL175C, strain NOP13, stronger effect = lower value 0.996 | locus YNL197C, strain WHI3, stronger effect = lower value 1 | locus YNL224C, strain SQS1, stronger effect = lower value 1 | locus YNL322C, strain KRE1, stronger effect = lower value 1.01 | locus YOR083W, strain WHI5 (second series), stronger effect = lower value 1.01 | locus YPL055C, strain LGE1, stronger effect = lower value 1.01 | locus YPL241C, strain CIN2, stronger effect = lower value 1
